For experiment [1], the target named is Thyrotropin receptor (Homo sapiens) (UniProt P16473). Nature of the experiment: qHTS assay to identify small molecule antagonists of the thyroid stimulating hormone receptor (TSHR) signaling pathway (AID 1259385; calls by dose curve; note: nearly all actives have a fitted effect of over 20% in size). In outline: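 Antagonist mode: compound-treated TSHR-expressing HEK293 cells were stimulated with 1.5 ng/mL TSH (final) in presence of Ro20-1724 for 30 min at RT. HTRF cAMP detection after 1 h; each compound tested at 15 concentrations, triplicate.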
(In qHTS, concentration-response curves come from the screen itself.)

The nature of experiment [2]: qHTS assay to identify small molecule agonists of the estrogen receptor alpha (ER-alpha) signaling pathway in the presence of an antagonist - cell viability counter screen (AID 1259386).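 Note: series mostly up to about 92 µM; cells exposed to compounds for 22 h at 37 °C before the viability read; nearly all actives have a fitted effect of over 30% in size.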 In outline:
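The test measures whether compounds kill ER-alpha reporter cells (VM7Luc4E2) under antagonist co-treatment (ICI-182,780, 10.0nM). Fluorescence from CellTiter-Fluor is read after a 22hr exposure.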

Experiment [3] concerns the target Progesterone receptor (Homo sapiens) (UniProt P06401). Nature of the experiment: qHTS assay to identify small molecule agonists of the progesterone receptor (PR) signaling pathway (AID 1346784; calls by dose curve; note: nearly all actives have a fitted effect of over 30% in size; note: potency is the fitted concentration of half-maximal effect). In outline: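 HEK 293T PR-UAS-bla reporter cells, 2% charcoal-stripped FBS; 6 hr settle at 37C/5% CO2, compound (DMSO) 16 hr, LiveBLAzer B/G FRET substrate 2 hr RT, fluorescence intensity read.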

The nature of experiment [4]: qHTS assay to identify small molecule antagonists of the progesterone receptor (PR) signaling pathway - cell viability counter screen (AID 1346798). Note: series mostly up to about 92 µM; nearly all actives have a fitted effect of over 50% in size. In outline:
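Luminescence readout (CellTiter-Glo, 30 min, RT) of viability in PR-UAS-bla HEK293T cells exposed to compound and R5020 agonist for 16 hr at 37C, 5% CO2; run in the same wells as the beta-lactamase reporter read.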

Experiment [5] in a line: qHTS assay to identify small molecule agonists of the progesterone receptor (PR) signaling pathway - cell viability counter screen (AID 1346799; calls by dose curve; note: nearly all actives have a fitted effect of over 45% in size). In outline: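 HEK293T PR-UAS-bla, 3,000 cells/well, 2% charcoal-stripped FBS; 6 h settle, compound 16 h at 37C/5% CO2; LiveBLAzer 2 h RT, then CellTiter-Glo 30 min RT, luminescence read.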
The nature of experiment [6]: qHTS assay to identify small molecule antagonists of the TGF-beta/Smad signaling pathway - cell viability counter screen (AID 1346824). Note: nearly all actives have a fitted effect of over 50% in size. In outline: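 Cytotoxicity counter-screen run in the same wells as the beta-lactamase Smad reporter read: CellTiter-Glo luminescence after 30 min at room temperature. HEK 293T SBE-bla cells had 5 hr compound exposure at 37 C with TGF-beta1 (0.25 ng/mL stock).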

Experiment [7] in a line: qHTS assay to identify small molecule agonists of the TGF-beta/Smad signaling pathway - cell viability counter screen (AID 1346829). Note: top concentration of the series differs between compounds; nearly all actives have a fitted effect of over 45% in size. In outline:
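Compound-treated SBE-bla HEK 293T cells (5 hr, 37 C) were assessed for viability with CellTiter-Glo in parallel with the reporter read.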

A short description of experiment [8]: qHTS assay to identify small molecule agonists of the TGF-beta/Smad signaling pathway (AID 1346859; active = well fitted activation curve with a large enough effect in the signal ratio in the repeat runs, not every such curve was filed as active; the % refers to the signal ratio; note: series mostly up to about 77 µM). In outline:
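Read-out: fluorescence at 460 and 530 nm (405 nm excitation) after a 2 hr room-temperature incubation with beta-lactamase FRET substrate. SBE-bla HEK 293T cells had been treated with test compounds for 5 hr at 37 C.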

In experiment [9] the target is Thyrotropin-releasing hormone receptor (Homo sapiens) (UniProt P34981). Kind of experiment: qHTS assay to identify small molecule antagonists of the thyrotropin-releasing hormone receptor (TRHR) signaling pathway (AID 1346877; active = well fitted inhibition curve with a large enough effect in the repeat runs, not every such curve was filed as active; note: series mostly up to about 51 µM). In outline:
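Overnight-plated (18 h, 37 °C) HEK293 cells expressing TRHR were dye-loaded 2 h, treated with compound, then stimulated with TRH at 1 nM final. Fluorescence intensity was captured every second for 3 min.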

For experiment [10] the target is unchanged. Kind of experiment: qHTS assay to identify small molecule agonists of the thyrotropin-releasing hormone receptor (TRHR) signaling pathway (AID 1346891; calls by dose curve;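 note: HEK293 cells expressing TRHR with calcium dye readout; series mostly up to about 58 µM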). In outline: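 HEK293/TRHR cells, 1500 per well, 18 h 37 °C; Ca dye 2 h 37 °C; pin-tool compound addition (agonist mode); kinetic fluorescence 3 min, 1 s reads; 15 concentrations, triplicate.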
The nature of experiment [11]: Human pregnane X receptor (PXR) small molecule agonists, qHTS cell viability counter screen (AID 1346977). Note: nearly all actives have a fitted effect of over 50% in size. In outline: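 Fluorescence read-out (CellTiter-Fluor) of viability in PXR-Luc HepG2 cells, multiplexed with the luciferase agonist read. Compounds in DMSO added after 5hr plating; 24hr total exposure at 37C, 5% CO2.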
The nature of experiment [12]: Caspase-3/7 induction in HepG2 cells by small molecules, qHTS assay (AID 1346978). Note: nearly all actives have a fitted effect of over 15% in size. In outline: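 Caspase-3/7 induction was measured by Caspase-Glo 3/7 luminescence (30 min, room temperature) after a 17 hr compound exposure of wild-type HepG2 cells seeded at 2,000 per well and pre-incubated 5 hr.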
Experiment [13] is described as follows: Caspase-3/7 induction in CHO-K1 cells by small molecules, qHTS cell viability counter screen (AID 1346979). Note: nearly all actives have a fitted effect of over 35% in size. In outline: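 CHO-K1 wt, 1,500 cells/well; 5hr pre-incubation 37C/5% CO2; compound pin transfer (DMSO); 16hr exposure; CellTiter-Fluor added, 1hr, fluorescence read.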
Experiment [14] in a line: Caspase-3/7 induction in CHO-K1 cells by small molecules, qHTS assay (AID 1346980). Note: nearly all actives have a fitted effect of over 15% in size. In outline: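 Luminescent Caspase-Glo 3/7 read (30min, room temperature) quantified apoptosis induction. Cells were wild-type CHO-K1, treated with compound for 17hr at 37 C and 5% CO2.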
Experiment [15] can be described thus: Caspase-3/7 induction in HepG2 cells by small molecules, qHTS cell viability counter screen (AID 1346981). Note: series mostly up to about 92 µM; nearly all actives have a fitted effect of over 30% in size. In outline: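 Treatment of HepG2 cells with DMSO-delivered compounds ran 16 hr at 37 C following a 5-hr pre-incubation of 2,000 cells/well. CellTiter-Fluor fluorescence, read after 1 hr, served as the viability measure in a qHTS format.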
The target of experiment [16] is Progesterone receptor (Homo sapiens) (UniProt P06401). Nature of the experiment: qHTS assay to identify small molecule antagonists of the progesterone receptor (PR) signaling pathway (AID 1346795; active = well fitted inhibition curve with a large enough effect in the signal ratio in the repeat runs, not every such curve was filed as active; the % refers to the signal ratio). In outline:
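Beta-lactamase reporter, HEK293T PR-UAS-bla line; 2% charcoal-stripped FBS; 6 hr pre-incubation, 37C/5% CO2. Compound + R5020 1 nM final, 16 hr. LiveBLAzer B/G FRET substrate, 2 hr RT; fluorescence intensity read.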

The target in experiment [17] is Nuclear receptor subfamily 1 group I member 2 (Homo sapiens) (UniProt O75469). Nature of the experiment: Human pregnane X receptor (PXR) small molecule agonists, qHTS assay (AID 1346982). Note: nearly all actives have a fitted effect of over 35% in size. Note: potency is the fitted concentration of half-maximal effect. In outline:
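Stable HepG2 line reporting PXR-mediated CYP3A4 expression via luciferase. Treatment: 24 hr with compounds in DMSO at 37 C. Detection: ONE-Glo luminescence.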

The target of experiment [18] is Nuclear receptor subfamily 1 group I member 2 (Rattus norvegicus) (UniProt Q9R1A7). Kind of experiment: Rat pregnane X receptor (rPXR) activation by small molecules, qHTS assay (AID 1346983). Note: nearly all actives have a fitted effect of over 20% in size. As to conditions: rPXR luciferase reporter cells, One-Glo luminescence, 24 h; max activation: hits give high values. In outline: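 Luminescent readout (One-Glo luciferase, 30 min room temperature) followed 24 hr compound treatment at 37 C of rPXR cells plated 2,000 per well and preincubated 5hr; qHTS format with compounds delivered in DMSO.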

Experiment [19] deals with Nuclear receptor subfamily 1 group I member 2 (Homo sapiens) (UniProt O75469). Nature of the experiment: CYP3A4 induction through human pregnane X receptor (PXR) by small molecules, qHTS assay (AID 1346984). Note: nearly all actives have a fitted effect of over 40% in size. In outline:
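After 24 h at 37C with compound, DPX-2 cells (HepG2, co-transfected PXR response element and CYP3A4 promoter-luciferase) got 3uM final P450-Glo Luciferin-IPA for 3 h; One-Glo luminescence followed.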

Experiment [20] has the same target. Nature of the experiment: Human pregnane X receptor (PXR) activation by small molecules, qHTS assay (AID 1346985). Note: nearly all actives have a fitted effect of over 40% in size. In outline: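 DPX-2 cells (HepG2 co-transfected with a PXR response element and a CYP3A4-promoter luciferase construct) were seeded at 2,000 per well, rested 5 hr at 37C, then exposed to DMSO-dissolved compounds for 24 hr. Activation was read as luciferase luminescence.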

A number with no mark means an inactive call. Results filed as inconclusive are left out. Calls of active or inactive are those of the source. Unless noted, calls come from the whole dose curve; as a rule, active = well fitted curve in the direction sought with a large enough effect in the repeat runs; inconclusive = weak or mixed curves; inactive = no such curve, though single readings can be large; an effect the other way counts as inactive or inconclusive.
% is set by controls: 0 for no effect and ±100 for the full control effect.

Chain of Progesterone receptor (Homo sapiens) (P06401 whole entry, looked up): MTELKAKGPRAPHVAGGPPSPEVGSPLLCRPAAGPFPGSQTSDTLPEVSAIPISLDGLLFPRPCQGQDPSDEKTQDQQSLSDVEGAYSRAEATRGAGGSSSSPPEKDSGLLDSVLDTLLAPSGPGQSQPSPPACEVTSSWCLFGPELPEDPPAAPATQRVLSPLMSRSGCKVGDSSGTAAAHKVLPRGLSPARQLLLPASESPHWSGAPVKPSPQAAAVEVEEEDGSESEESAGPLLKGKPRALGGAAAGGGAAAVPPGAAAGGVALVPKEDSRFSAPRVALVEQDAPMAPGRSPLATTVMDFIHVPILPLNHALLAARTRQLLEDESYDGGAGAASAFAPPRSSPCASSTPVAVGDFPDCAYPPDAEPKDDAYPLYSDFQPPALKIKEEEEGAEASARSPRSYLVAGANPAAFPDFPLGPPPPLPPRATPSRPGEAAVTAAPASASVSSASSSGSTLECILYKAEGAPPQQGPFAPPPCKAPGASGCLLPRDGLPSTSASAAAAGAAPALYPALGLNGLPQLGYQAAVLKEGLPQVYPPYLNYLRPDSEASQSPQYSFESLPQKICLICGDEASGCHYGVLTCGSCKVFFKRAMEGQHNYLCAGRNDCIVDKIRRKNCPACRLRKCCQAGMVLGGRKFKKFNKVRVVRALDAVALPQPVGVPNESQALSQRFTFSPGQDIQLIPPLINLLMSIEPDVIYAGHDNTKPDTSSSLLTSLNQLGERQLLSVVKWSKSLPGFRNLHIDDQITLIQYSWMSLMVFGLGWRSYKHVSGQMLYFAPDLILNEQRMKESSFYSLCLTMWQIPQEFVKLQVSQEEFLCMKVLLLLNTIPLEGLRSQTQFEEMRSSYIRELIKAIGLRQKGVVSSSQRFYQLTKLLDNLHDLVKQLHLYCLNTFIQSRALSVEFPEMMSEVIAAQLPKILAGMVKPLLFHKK
Chain of Thyrotropin receptor (Homo sapiens) (P16473 whole entry, looked up): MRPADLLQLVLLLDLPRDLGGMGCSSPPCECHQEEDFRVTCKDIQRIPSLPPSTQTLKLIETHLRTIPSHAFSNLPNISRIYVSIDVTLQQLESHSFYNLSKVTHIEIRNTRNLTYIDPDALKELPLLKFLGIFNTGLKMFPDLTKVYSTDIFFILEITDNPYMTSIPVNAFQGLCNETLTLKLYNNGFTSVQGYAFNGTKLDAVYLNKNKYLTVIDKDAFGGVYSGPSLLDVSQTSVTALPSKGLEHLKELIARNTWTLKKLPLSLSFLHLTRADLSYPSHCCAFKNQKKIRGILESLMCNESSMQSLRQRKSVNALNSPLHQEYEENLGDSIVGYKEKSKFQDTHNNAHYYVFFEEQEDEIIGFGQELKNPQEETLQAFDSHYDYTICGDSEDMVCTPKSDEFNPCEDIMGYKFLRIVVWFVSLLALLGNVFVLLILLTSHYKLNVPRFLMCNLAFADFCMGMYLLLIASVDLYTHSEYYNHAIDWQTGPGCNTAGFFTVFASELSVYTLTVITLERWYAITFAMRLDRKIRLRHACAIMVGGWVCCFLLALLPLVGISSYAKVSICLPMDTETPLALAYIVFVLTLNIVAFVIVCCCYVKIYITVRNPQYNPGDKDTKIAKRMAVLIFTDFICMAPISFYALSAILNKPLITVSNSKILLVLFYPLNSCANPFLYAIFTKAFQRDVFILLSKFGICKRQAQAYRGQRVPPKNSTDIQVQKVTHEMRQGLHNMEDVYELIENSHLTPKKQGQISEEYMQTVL
Chain of Nuclear receptor subfamily 1 group I member 2 (Homo sapiens) (O75469 whole entry, looked up): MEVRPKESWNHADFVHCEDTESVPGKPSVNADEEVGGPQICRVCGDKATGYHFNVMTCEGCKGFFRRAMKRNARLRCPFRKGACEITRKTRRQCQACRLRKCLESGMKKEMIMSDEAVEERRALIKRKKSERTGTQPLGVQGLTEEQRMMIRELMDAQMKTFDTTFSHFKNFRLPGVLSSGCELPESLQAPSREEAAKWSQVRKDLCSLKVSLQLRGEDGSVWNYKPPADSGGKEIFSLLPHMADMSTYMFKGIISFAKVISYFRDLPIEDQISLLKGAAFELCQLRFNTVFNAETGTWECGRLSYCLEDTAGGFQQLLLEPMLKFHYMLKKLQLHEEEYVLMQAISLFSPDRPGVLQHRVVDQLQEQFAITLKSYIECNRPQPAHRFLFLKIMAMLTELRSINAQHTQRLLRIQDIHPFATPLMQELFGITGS
Chain of Thyrotropin-releasing hormone receptor (Homo sapiens) (P34981 whole entry, looked up): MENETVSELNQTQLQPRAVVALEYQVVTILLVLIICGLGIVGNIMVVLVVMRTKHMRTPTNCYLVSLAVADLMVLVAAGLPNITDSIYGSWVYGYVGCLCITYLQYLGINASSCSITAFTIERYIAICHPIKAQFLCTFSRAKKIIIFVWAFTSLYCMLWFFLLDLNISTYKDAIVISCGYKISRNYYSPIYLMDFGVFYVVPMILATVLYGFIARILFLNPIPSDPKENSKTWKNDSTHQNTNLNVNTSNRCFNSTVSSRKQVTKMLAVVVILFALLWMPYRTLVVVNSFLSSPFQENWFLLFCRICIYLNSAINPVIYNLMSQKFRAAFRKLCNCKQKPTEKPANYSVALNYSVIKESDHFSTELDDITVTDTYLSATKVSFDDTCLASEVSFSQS
Chain of Nuclear receptor subfamily 1 group I member 2 (Rattus norvegicus) (Q9R1A7 whole entry, looked up): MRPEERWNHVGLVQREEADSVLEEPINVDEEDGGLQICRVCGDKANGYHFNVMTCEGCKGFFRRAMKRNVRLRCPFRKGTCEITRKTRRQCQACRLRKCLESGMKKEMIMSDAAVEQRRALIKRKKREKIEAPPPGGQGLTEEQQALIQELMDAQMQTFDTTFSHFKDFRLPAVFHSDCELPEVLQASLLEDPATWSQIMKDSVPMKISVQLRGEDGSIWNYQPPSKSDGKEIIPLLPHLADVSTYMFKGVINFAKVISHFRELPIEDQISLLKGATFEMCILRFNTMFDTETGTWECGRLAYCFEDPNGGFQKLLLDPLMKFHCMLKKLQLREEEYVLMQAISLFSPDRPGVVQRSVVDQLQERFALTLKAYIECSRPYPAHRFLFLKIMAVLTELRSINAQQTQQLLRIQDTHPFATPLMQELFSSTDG

Turning to `CC(C)(C)C1(CCc2ccc(Cl)cc2)CO1` (centres undefined), the Potency result in [1], in experiment [2], in experiment [3], in [4], in [5] and in experiment [7] was “inactive” throughout. Besides, the Potency entry in experiment [8], in experiment [11], in experiment [12], in experiment [13] and in experiment [15] was “inactive” in each case. For the same compound, the result in [6], in experiment [9], in [10] and in experiment [14] was inactive.
As to `O=C(O)c1cccc(Oc2ccccc2)c1`, the Potency result in [1], in [2], in experiment [3], in [16], in experiment [4] and in [7] was “inactive” throughout. Besides, the Potency entry in experiment [11], in experiment [12], in [15] and in experiment [17] was “inactive” each time. Besides, the compound was called inactive in experiment [6], in experiment [9], in [10] and in experiment [14].
For the compound `C=CC(=O)O`, the Potency entry in [1], in experiment [2], in experiment [3], in experiment [16], in experiment [4] and in [8] was “inactive” each time. In addition, the Potency entry in [11], in experiment [12], in experiment [13], in [15], in experiment [17] and in [19] was “inactive” each time. Further, the Potency result in experiment [20] is “inactive”. In addition, the compound was called inactive in experiment [6] and in experiment [14]. For the same compound, the max activation in experiment [18] was -1.96%.
Consider `CC(=O)OCC1=C(C(=O)O)N2C(=O)[C@@H](NC(=O)CSc3ccncc3)[C@H]2SC1`, for which the Potency entry in experiment [1], in experiment [2], in [3], in [4], in experiment [5] and in experiment [8] was “inactive” throughout. Also, the Potency result in experiment [11], in [12], in experiment [13] and in experiment [15] was “inactive” each time. The outcome in experiment [6], in experiment [9], in [10] and in [14] was inactive. In experiment [18], the max activation was -5.99%.
As for `C=C(C)c1ccccc1`, the Potency result in experiment [1], in experiment [2], in experiment [16], in experiment [4], in experiment [7] and in [8] was “inactive” throughout. Also, the Potency entry in experiment [11], in experiment [12], in experiment [15] and in [17] was “inactive” each time. For the same compound, the Potency in experiment [3] is 15.4 µM (active). The result in experiment [6], in experiment [9], in experiment [10] and in experiment [14] was inactive.
Take `C=C(C)C(=O)OCCC(F)(F)C(F)(F)C(F)(F)C(F)(F)C(F)(F)C(F)(F)F`: the Potency result in [1], in experiment [2], in [3], in [16], in experiment [4] and in [7] was “inactive” throughout. The Potency entry in [8], in [11], in experiment [12], in [15] and in [17] was “inactive” in each case. The outcome in [6], in experiment [9], in [10] and in [14] was inactive.
On to `C=Cc1ccc(OC(C)=O)cc1`, for which the Potency result in experiment [1], in experiment [2], in [3], in experiment [16], in experiment [4] and in [7] was “inactive” each time. Besides, the Potency result in experiment [8], in experiment [11], in [12] and in experiment [13] was “inactive” in each case. The call in experiment [6] and in experiment [14] was inactive.
Turning to `Cc1oc(=O)oc1COC(=O)[C@@H]1N2C(=O)[C@@H](NC(=O)[C@H](N)c3ccccc3)[C@H]2SC1(C)C`, the Potency result in [1], in experiment [2], in experiment [3], in [16], in experiment [7] and in experiment [8] was “inactive” throughout. In addition, the Potency result in [11], in experiment [12], in [13], in experiment [15] and in [17] was “inactive” each time. In addition, the compound was classed as inactive in experiment [6], in [9], in experiment [10] and in experiment [14].
Take `Nc1nc2ccc(OC(F)(F)F)cc2s1`: the Potency result in experiment [1], in experiment [2], in [3], in experiment [4], in [5] and in [8] was “inactive” each time. In addition, the Potency result in experiment [11], in experiment [12] and in experiment [15] was “inactive” each time. For the same compound, the call in [6] and in [14] was inactive. Moreover, the Potency in [17] is 13.3 µM (active).
